Inconclusive results are not listed. Calls of active or inactive are those of the source. How the source made its calls: active means hit-call score of the fitted dose curve at least 0.9, where 1 is the maximum; inconclusive means response in the unintended direction; inactive means score below 0.9.

human Dopamine Receptor D2 (DRD2), DRD2 (gene 1813), sequence (P14416 whole entry, looked up): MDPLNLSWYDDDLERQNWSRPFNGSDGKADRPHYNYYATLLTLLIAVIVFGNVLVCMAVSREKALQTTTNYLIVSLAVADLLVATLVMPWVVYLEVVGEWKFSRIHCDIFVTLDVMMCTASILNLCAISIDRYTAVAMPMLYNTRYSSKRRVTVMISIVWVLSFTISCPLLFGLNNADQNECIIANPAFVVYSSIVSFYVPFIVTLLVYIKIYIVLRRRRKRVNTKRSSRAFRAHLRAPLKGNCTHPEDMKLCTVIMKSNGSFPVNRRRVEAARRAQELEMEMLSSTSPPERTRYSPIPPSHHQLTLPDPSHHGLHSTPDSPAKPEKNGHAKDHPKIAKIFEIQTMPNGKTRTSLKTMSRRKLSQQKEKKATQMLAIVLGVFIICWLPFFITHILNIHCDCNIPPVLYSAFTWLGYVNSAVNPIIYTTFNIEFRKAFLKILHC

The target of the assay is human Dopamine Receptor D2 (DRD2), DRD2 (gene 1813) (UniProt P14416). The experiment in a line: NVS_GPCR_hDRD2s: NovaScreen (NVS) G Protein-Coupled Receptor Assay for human Dopamine Receptor D2 (DRD2) (AID 2283266). As for the experimental part:
NVS_GPCR_hDRD2s is a biochemical, single-readout assay that uses extracted gene-proteins from CHO in a cell-free assay. Measurements were taken 1.5 hours after chemical dosing in a 96-well plate.NVS_GPCR_hDRD2s is one of one assay component(s) measured or calculated from the NVS_GPCR_hDRD2s assay. It is designed to make measurements of radioligand binding, a form of binding reporter, as detected with scintillation counting signals by Filter-based radiodetection technology.Data from the assay component NVS_GPCR_hDRD2s was analyzed into 1 assay endpoint. This assay endpoint, NVS_GPCR_hDRD2s, was analyzed in the positive analysis fitting direction relative to DMSO as the negative control and baseline of activity. Using a type of binding reporter, loss-of-signal activity can be used to understand changes in the binding as they relate to the gene DRD2. Furthermore, this assay endpoint can be referred to as a primary readout, because the performed assay has only produced 1 assay endpoint. To generalize the intended target to other relatable targets, this assay endpoint is annotated to the gpcr intended target family, where the subfamily is rhodopsin-like receptor.
Binding assays used specific radioligands (tritiated, iodinated) with non-radioactive competitive displacement ligands in agonist or antagonist protocols (as indicated) and various reference compounds and inhibitors to titrate specific binding to receptors and transporters. Most enzyme assays (CYPs, kinases, phosphatases, proteases, HDACs) used recombinant protein and specific substrates (fluorescence mostly, some colorimetric and radioactive) and inhibitors, followed by a biochemical separation of substrate and product. All assays for the biochemical HTS were initially run in duplicate at a single concentration (10 uM for CYP450 assays and 25 uM for all others). […] Each assay was run with positive and negative controls, and concurrent controls on every plate. The follow-up (secondary) screen tested active chemical-pairs in concentration series, as well as a few additional assays not tested in the primary screen, some selected negative inactives, and several cases re-run in the concentration series for confirmatory purposes.
For the compound `CCCCCCCCN(C)CCCCCCCC`, the compound was classed as inactive.

On to `CCCCCCCCOC(=O)c1cc(O)c(O)c(O)c1`, for which the half-maximal activity concentration (AC50) is 25 µM (active).

Take `COc1cc(C(=O)NC2CCN(C)CC2)ccc1Nc1ncc2c(n1)N(C1CCCC1)CC(F)(F)C(=O)N2C`: the result was inactive.

Take `CN(C)C(=O)C1(N2CCCCC2)CCN(CC[C@@]2(c3ccc(Cl)c(Cl)c3)CN(C(=O)c3ccccc3)CCO2)CC1`: the concentration at half-maximal activity (AC50) is 1.59 µM (active).

Take `O=C(Nc1ccc(Cl)cc1)Nc1ccc(Cl)c(Cl)c1`: the compound was called inactive.

On to `NCc1cccc(C2CCN(C(=O)c3ccc(C#Cc4ccccc4F)o3)CC2)c1`, for which the AC50 was 9.74 µM (active).

For the compound `CN(C)c1ccc(C(=C2C=CC(=[N+](C)C)C=C2)c2ccc(N(C)C)cc2)cc1`, the concentration at half-maximal activity (AC50) is 2.02 µM (active).

On to `CCCCCCCCCCCC[N+](C)(C)C`, for which the half-maximal activity concentration (AC50) is 13 µM (active).

With `CC/C(=C(/CC)c1ccc(O)cc1)c1ccc(O)cc1`, the concentration at half-maximal activity (AC50) was 25 µM (active).

For `Cc1cc(F)ccc1-c1cc(N2CC[C@@H](O)[C@H]2CO)ncc1N(C)C(=O)C(C)(C)c1cc(C(F)(F)F)cc(C(F)(F)F)c1`, the concentration at half-maximal activity (AC50) was 7.16 µM (active).

For the compound `CCOC(=O)O[C@H](C)OC(=O)c1ccc2c(c1)cc(C(=O)NC1CCN(C(C)C)CC1)n2Cc1cc(-c2ccc(Cl)s2)on1`, the AC50 was 3.6 µM (active).

Consider `CCN(Cc1cccnc1)C(=O)c1cccc(Cl)c1[C@]1(C)C(=O)N(Cc2ccc(OC)cc2OC)c2ccc(Cl)cc21`, for which the AC50 was 1.91 µM (active).

Regarding `O=C1CCC(C2CCCCC2)CC1`, the compound was called inactive.

As for `CCN(CC)C(=O)c1cc(S(=O)(=O)Cc2ccccc2)c(N2CCC(c3ccccc3)CC2)cc1N(CC)CCN(C)C`, the AC50 is 1.05 µM (active).

Take `O=C1c2ccccc2C(=O)N1CCc1noc(-c2ccc(CN3CCCCCC3)s2)n1`: the half-maximal activity concentration (AC50) was 10.1 µM (active).

With `COc1ccc2cc(S(=O)(=O)N[C@H](CC(=O)N[C@H](Cc3ccc(CN4[C@H](C)CCC[C@@H]4C)cc3)C(=O)N(C)C(C)C)c3ccc4c(c3)OCO4)ccc2c1`, the compound was called inactive.

As to `Cc1cc2c(cc1C(F)(F)F)N(C(=O)Nc1ccc(Oc3cccnc3C)nc1)CC2`, the AC50 was 0.0486 µM (active).

Values taken from PubChem BioAssay (EPA / NIEHS).
